Test results published in PubChem BioAssay AID1851 (National Center for Advancing Translational Sciences (NCATS), 2009).
Several values for one entry are separate records, joined by “and”; a condition that tells them apart may be missing. Equal entries are not always repeated. The campaign covered roughly 16,000 compounds. About 4,000 (25%) were called active. Inconclusive results (about 26%) are left out. The list is a sample of the results. A number with no mark means an inactive call. Calls follow the shape of the dose curve; as a rule, active = well fitted curve in the direction sought with a large enough effect; inconclusive = small, poorly fitted or top-dose-only effect, or effect the other way; inactive = no such curve, though single readings can be large or run the other way.

Target: Cytochrome P450 2C9 (Homo sapiens) (UniProt P11712)
Test: Cytochrome panel assay with activity outcomes
Settings: recombinant CYP, pro-luciferin dealkylation, luminescence, p450-cyp2c9; series mostly up to 57.1 µM
% is scaled to controls: 0 for no effect and ±100 for the full control effect.

Sequence of Cytochrome P450 2C9 (Homo sapiens) (P11712 whole entry, looked up): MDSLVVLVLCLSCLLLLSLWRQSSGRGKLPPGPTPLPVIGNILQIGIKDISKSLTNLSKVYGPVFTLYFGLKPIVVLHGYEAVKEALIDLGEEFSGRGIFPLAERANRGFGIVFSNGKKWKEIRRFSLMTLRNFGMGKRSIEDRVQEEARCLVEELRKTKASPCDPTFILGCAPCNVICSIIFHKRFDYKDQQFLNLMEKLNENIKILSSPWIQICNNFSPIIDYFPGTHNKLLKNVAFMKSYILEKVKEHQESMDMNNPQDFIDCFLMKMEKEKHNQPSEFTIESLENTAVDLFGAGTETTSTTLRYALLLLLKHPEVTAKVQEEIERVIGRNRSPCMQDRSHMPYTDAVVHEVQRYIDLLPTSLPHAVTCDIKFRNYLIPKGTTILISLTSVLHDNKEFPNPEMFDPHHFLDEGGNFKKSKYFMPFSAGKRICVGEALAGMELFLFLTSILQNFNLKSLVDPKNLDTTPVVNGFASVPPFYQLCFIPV

SMILES	activity, negative = inhibition	AC50
OC(COCC1COc2ccccc2O1)CN1CCc2ccccc2C1 (stereo unspecified)		inactive
N[C@H](CCCP(=O)(O)O)C(=O)O		inactive
CC(NC(=O)CCSc1nc(-c2ccc3c(c2)OCO3)cc(C(F)(F)F)n1)c1ccccc1 (stereo unspecified)		2 µM (active)
Cc1ccc(S(=O)(=O)NC(=O)NN2C[C@H]3CCC[C@@H]3C2)cc1		inactive
C[N+]1(CCC[N+]2(C)C[C@H]3[C@H](C2)[C@H]2C=C[C@@H]3CC2)CCOCC1 (stereo partly specified)	-9.72% [at 11.4 µM]	
CC(C)CO[C@H](c1ccc2c(c1)OCO2)[C@H](C)Br		2 µM (active)
COC(=O)CN(c1ccc(OC)cc1)S(=O)(=O)c1c(C)noc1C		11.2 µM (active)
O=C(c1ccco1)N1CCC2(CC1)CCN(c1ccc(-c3ccccc3)cc1)CC2		inactive
O=C1OCCC=C1[C@@H](O)CCc1ccccc1	5.4% [at 11.4 µM]	
CC(=O)Nc1ccc(S(=O)(=O)N=S(C)C)cc1		inactive
Cn1c[n+](C)cc1/C=N/O		inactive
CN(C)c1ncc2nc(-c3ccc(Cl)cc3)c(=O)n(C[C@H]3CCCO3)c2n1		inactive
O=C(Nc1cccc(F)c1)N1CCCC2(CCNCC2)C1		inactive
COC(=O)N1CCC2(CCCN(Cc3ccccc3OC)C2)CC1		inactive
CCC(=O)O[C@H](CC(=O)O)C[N+](C)(C)C		inactive
COC(=O)c1ccccc1NC(=O)CSc1nnc(C(CO)NC(=O)c2ccccc2Cl)n1C (stereo unspecified)		inactive
CC(C)Cc1nnc(NC(=O)c2ccc([N+](=O)[O-])cc2)s1		inactive
COc1ccc2[nH]cc(CCNc3nc(-c4ccc(N(C)C)cc4)nc4ccccc34)c2c1		0.398 µM (active)
Cn1c(=O)c2c(ncn2CCO)n(C)c1=O		inactive
CCOC(=O)c1c(C)n(C)c2ccc(OC)c(NC(=O)CN3CCCCC3)c12		inactive
COCCn1c(=O)cnc2cnc(Nc3ccccc3)nc21		inactive
Cc1nc(-c2cccc(NC(=O)c3cc4cc(Br)ccc4oc3=O)c2)cs1		inactive
O=C(CN1CCN(CC(=O)Nc2ccccc2Cl)CC1)Nc1ccc2c(c1)OCCO2		4.47 µM (active)

SMILES	activity, negative = inhibition	AC50
Cn1ncc2c(NCCc3ccccc3)nc(Cl)nc21	-22.7% [at 11.4 µM]	
COc1cccc(Nc2ncc3nc(-c4cccs4)c(=O)n(Cc4cccs4)c3n2)c1		inactive
CCCC/C=C/C(NC(=O)c1ccccc1)c1ccccc1 (stereo unspecified)		10 µM (active)
COC(=O)c1[nH]c2cc(OC)ccc2c1NC(=O)c1ccc2c(c1)OCO2		3.55 µM (active)
COc1cccc(Cn2c(=O)c(-c3cccs3)nc3cnc(N4CCNCC4)nc32)c1		12.6 µM (active)
Cc1ccc(-c2nc3ncccn3c2NC(=O)C2CC2)cc1		inactive
COc1ccc(C2=Nc3cccc4cccc(c34)N2)cc1		inactive
CC1=C/C(=N/O)C([C@H]2C=C(C)CC(C)(C)[C@@H]2O)C(C)(C)C1 (stereo partly specified)		2.51 µM (active)
Cc1sc2ccccc2[n+]1CCC(=O)O	9.02% [at 11.4 µM]	
COc1ccccc1CNCCCCCCNCCCCCCCCNCCCCCCNCc1ccccc1OC		inactive
CCCCCCCCCCCCCCC[C@H](O)[C@H](N)CO		inactive
C=CCNC(=O)c1ccc(-c2nc(-c3ccc(Cl)c(Cl)c3)cs2)cc1		inactive
COCCCNC(=O)c1c(N)n(/N=C/c2ccccn2)c2nc3ccccc3nc12		5.62 µM (active)
COCCn1c(=O)c(-c2ccccc2)nc2cnc(Nc3cccc(OC)c3)nc21		inactive
CC(=O)N1CCC2(CC1)CN(C(=O)Nc1cccc(C#N)c1)C2		inactive
COc1ccc(C(=O)N2CC3(CC(c4cccc([N+](=O)[O-])c4)=NO3)C[C@H]2C(=O)NCC(N)=O)cc1 (stereo partly specified)		inactive
CN(C)CC[C@H](c1ccc(Br)cc1)c1ccccn1		inactive
CCc1ccc(NC(=S)N2CCN(c3cccc(C(F)(F)F)c3)CC2)cc1		inactive
CCc1cccc2c(C=C(C#N)C#N)cn(CC(=O)N3CCCCC3)c12		inactive
CC(C)Nc1nc(Oc2ccc(Cl)cc2)cc(C(F)(F)F)n1		15.8 µM (active)
COC(=O)[C@@]1(Cc2ccc(OC)cc2)[C@H]2c3cc(C(=O)N4CCCC4)n(Cc4ccc(Cl)c(C(F)(F)F)c4)c3C[C@H]2CN1C(=O)c1ccccc1		20 µM (active)
COc1cccc(Cn2c(=O)c(-c3ccc(F)cc3)nc3cnc(N4CCNCC4)nc32)c1		15.8 µM (active)
CN(N=O)C(=O)N[C@H]1[C@@H](O)[C@H](O)[C@H](CO)O[C@@H]1O		inactive

SMILES	activity, negative = inhibition	AC50
O=C(NNS(=O)(=O)c1cc(Cl)cc(Cl)c1)c1sccc1-n1cccc1		0.126 µM (active)
Cc1cc(C)c(C#N)c(OCC(=O)c2ccc(Br)cc2)n1		10 µM (active)
Cc1ccc(-c2cc(-c3nnc(SCC(=O)NC(C)C(C)C)n3N)c3ccccc3n2)cc1 (stereo unspecified)		1.12 µM (active)
CC1=NNC(=O)C1CCC(=O)N/N=C\c1ccccc1[N+](=O)[O-] (stereo unspecified)		inactive
CNc1cc(N2CCCCCC2)ccc1[N+](=O)[O-]		6.31 µM (active)
O=C(c1ccccc1)c1ccc2nc(-c3ccc(NC(=O)c4ccccc4F)cc3)[nH]c2c1		4.47 µM (active)
OCCN1CCOCCOCCN(CCO)CCN(CCO)CC1		inactive
CCN1CCN(C(=O)CCc2nc3ccccc3c(=O)[nH]2)CC1		inactive
Cc1noc(C)c1-c1ccc2ncnc(N(C)Cc3ccco3)c2c1	-29% [at 2.29 µM]	
COc1ccc(O)c(/C=N/NC(=O)CSc2nnc(C)n2-c2ccccc2)c1		inactive
O=C(Oc1ccc(OC(=O)c2ccco2)c(S(=O)(=O)c2ccc(Br)cc2)c1)c1ccco1		0.708 µM (active)
COC(=O)Nc1nc2ccc(SC(C)C)cc2[nH]1	-5.69% [at 25.6 µM]	
O=C1C2Sc3[nH]c(=O)sc3C(c3ccccc3)C2C(=O)N1c1ccc(Cl)cc1 (stereo unspecified)		8.91 µM (active)
COc1ccccc1CNc1ncncc1-c1ccccc1C	11.7% [at 2.29 µM]	
CN[C@@H](c1ccncc1)[C@@H](NC)c1ccncc1	-8.04% [at 11.4 µM]	
O=C1C2C3c4ccccc4C(c4ccccc43)C2C(=O)N1c1nc(-c2ccccc2)cs1 (stereo unspecified)		0.891 µM (active)
CN(C)C(=O)c1ccc(-c2cc(NCc3cccnc3)ncn2)cc1	17.1% [at 2.29 µM]	
O=C(c1ccncc1)N1CCC2(CC1)CCN(c1ccccc1)CC2		10 µM (active)
O=C1C=C(NCCc2cc(Br)c(O)c(Br)c2)C(=O)c2ncccc21		1.58 µM (active)
Cc1c(Cl)cccc1NC(=O)c1ccc(-n2ccnc2)nc1		0.0794 µM (active)
Cc1ccc(S(=O)(=O)N(Cc2ccccc2)c2ccccc2C(=O)NCc2ccco2)cc1		0.0398 µM (active)
CC(C)(C)NC[C@H](O)COc1cccc2[nH]c(=O)[nH]c12		inactive
O=C(Cn1cnc([N+](=O)[O-])c1)NCc1ccc(F)cc1		inactive

SMILES	activity, negative = inhibition	AC50
CCCC[C@]1(C2CCCC2)Cc2cc(OCC(=O)O)c(Cl)c(Cl)c2C1=O		2.51 µM (active)
O=C(Cc1ccc(-n2c(=O)[nH]c3ccccc3c2=O)cc1)N1CCN(c2cccc(Cl)c2)CC1		3.55 µM (active)
O=C(/C=C/c1ccco1)Nc1ccc(Oc2ccccc2)cc1		5.01 µM (active)
Clc1ccc(COn2c(-c3ccccc3)nc3ccccc32)cc1		10 µM (active)
Cc1noc(NS(=O)(=O)c2cccc3c(N(C)C)cccc23)c1C		0.631 µM (active)
C/C(CCN1CCCCc2nc(C)c(C)cc21)=N\O[C@@H](C)CN1CCCc2nc(C)c(C)cc21	-5.53% [at 11.4 µM]	
O=C(O)[C@H]([C@H]1NCCS1)N1Cc2ccccc2C1	1.08% [at 11.4 µM]	
N=C1/C(=C\c2ccc(SCc3ccco3)o2)C(=O)N=C2SC=NN12		0.447 µM (active)
CC(C)(C)N1C(=O)[C@H]2[C@@H]3[C@H](O)[C@H](O)CC(=O)[C@H]3CC[C@H]2C1=O	6.8% [at 11.4 µM] and 2.7% [at 11.4 µM]	
COc1ccc(C(=O)N2CCC[C@@]3(CCN(Cc4ccccc4)C3)C2)cc1		inactive
[O-][N+](CCO)(CCO)c1ncnc2nc[nH]c12	27.7% [at 11.4 µM]	
N[C@@](CCc1ccccc1)(C(=O)O)c1ccccc1	-3.36% [at 11.4 µM]	
COc1ccc(NC2=NCC(=O)N2Cc2cccs2)cc1		14.1 µM (active)
COc1ccccc1CN(Cc1cc2cc3c(cc2[nH]c1=O)OCCO3)Cc1nnnn1Cc1ccco1		12.6 µM (active)
CN(C)C(=O)c1ccc(-c2nccc(N(C)Cc3ccco3)n2)cc1	0.769% [at 2.29 µM]	
Clc1ccc(/C=N/Nc2nnc(-c3ncc[nH]3)c3ccccc23)cc1		5.01 µM (active)
CC[N+](CC)(CC)CC		inactive
CCCCS(=O)(=O)NC1=NCN(Cc2ccco2)CN1		inactive
Cn1c(=O)n(C)c2cc(S(=O)(=O)O)ccc21		inactive
COCCn1c(=O)c(-c2cccs2)nc2cnc(N3CCNCC3)nc21		2 µM (active)
Cc1ccc(NC(=O)Cn2nc([N+](=O)[O-])c(Br)c2C)cc1C		14.1 µM (active)
CCOC(=O)CCCN	4.7% [at 11.4 µM]	
